From PubChem BioAssay (NCATS) come the findings set out here.

Unmarked numbers belong to inactive results. Calls of active or inactive are those of the source. Calls come from the whole dose curve; as a rule, active = well fitted activation curve with a large enough effect; inconclusive = small, poorly fitted or top-dose-only effect; inactive = no such curve, though single readings can be large or run the other way.

Chain of Cytochrome P450 3A4 (Homo sapiens) (P08684 whole entry, looked up): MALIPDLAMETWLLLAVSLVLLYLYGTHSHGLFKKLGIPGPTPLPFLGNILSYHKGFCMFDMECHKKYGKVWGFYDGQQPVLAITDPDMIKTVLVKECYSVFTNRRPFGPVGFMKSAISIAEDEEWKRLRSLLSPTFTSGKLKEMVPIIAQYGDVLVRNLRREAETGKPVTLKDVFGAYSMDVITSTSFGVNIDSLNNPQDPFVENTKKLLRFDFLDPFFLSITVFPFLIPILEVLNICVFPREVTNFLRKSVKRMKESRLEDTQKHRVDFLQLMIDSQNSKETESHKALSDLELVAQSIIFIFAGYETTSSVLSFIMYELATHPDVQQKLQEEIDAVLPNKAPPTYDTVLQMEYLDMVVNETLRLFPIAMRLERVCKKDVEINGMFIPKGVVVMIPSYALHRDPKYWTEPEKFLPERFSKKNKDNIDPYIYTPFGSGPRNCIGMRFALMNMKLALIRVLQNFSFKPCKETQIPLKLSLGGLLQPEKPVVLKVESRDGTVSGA

For this test, the target named is Cytochrome P450 3A4 (Homo sapiens) (UniProt P08684). The experiment in a line: qHTS Assay for Activators of Cytochrome P450 3A4 (AID 885). Note: nearly all actives have a fitted effect of over 65% in size. As to conditions: recombinant CYP3A4, Luciferin-PPXE luminescence, 60 min; series mostly up to 57.1 µM; activity change, positive = activation: at the top concentration. As for the experimental part:
NIH Molecular Libraries Screening Centers Network [MLSCN]
NIH Chemical Genomics Center [NCGC]
The P450 gene superfamily is involved in the metabolism and clearance of xenobiotics. This assay used human CYP3A4 to measure the dealkylation of luciferin-6' phenylpiperazinylyl (Luciferin-PPXE; […]) to luciferin. The luciferin is then measured by luminescence after the addition of a luciferase detection reagent. Luciferin-PPXE concentration in the assay was equal to its KM for CYP3A4. Inhibitors and some substrates limit the production of luciferin, and decrease measured luminescence; activators increase the production of luciferin and luminescence.
NCGC Assay Protocol Summary:
Two uL of enzyme and substrate mix (final concentrations: 20nM CYP3A4, 25uM Luciferin-PPXE, 200mM KPO4) were dispensed into a white, solid bottom 1536-well microtiter plate. 23nL of compound was transferred by a pin tool. The plate was incubated at RT for 10 min. Two uL of an NADPH regeneration solution (Promega supplied reagent) was dispensed and the reaction was allowed to continue for 60 min at RT. Then the reaction was stopped by reconstituted luciferin detection buffer. After another 20 min of incubation the plate was read on the ViewLux (Perkin Elmer) at 60 sec exposure and 2x2 binning. This protocol was carried out with Promega-Glo reagents and further information can be found at http://www.promega.com/tbs/tb325/tb325.pdf. Data were normalized to the to AC100 inhibition (57 uM ketoconazole).
Keywords: P450, CYP2D6, Luciferase, MLSMR, MLSCN, NIH Roadmap, qHTS, NCGC
As to `C=CC(C)(C)c1[nH]c2ccccc2c1C1=C(O)C(=O)C(c2c[nH]c3c(CC=C(C)C)cccc23)=C(O)C1=O`, the “activity change, positive = activation” value was -52.5%.
Take `NCCNS(=O)(=O)c1cccc2cnccc12`: the Potency entry was “inactive”.
As to `Fc1ccc([C@H]2CCNC[C@H]2COc2ccc3c(c2)OCO3)cc1`, the “activity change, positive = activation” value was -83.4%.
On the same count and under the same terms, in the case of `CC(C)[C@@H]1[C@H]2CC[C@H](C2)[C@H]1N` it was -53.6%.
Turning to `NC(=NC1C2CC3CC(C2)CC1C3)Nc1ccc(I)cc1` (stereo not given), the “activity change, positive = activation” value was -33%.
Same read-out and setting: in the case of `c1ccc(N2CCN(Cc3nc4ccccc4[nH]3)CC2)nc1` it was -35.6%; in that of `C[C@H]1C=C2C=C[C@H](C)[C@H](CC[C@@H]3C[C@@H](O)CC(=O)O3)[C@H]2[C@@H](OC(=O)[C@@H](C)CCO)C1`, -85%.
`CCS(=O)(=O)N(C)[C@@H]1c2cc(C#N)ccc2OC(C)(C)[C@H]1O`: the Potency entry was “inactive”.
In the case of `NCCCCNS(=O)(=O)c1ccc2c(Cl)cccc2c1`, the “activity change, positive = activation” value is -53.2%.
As for `COc1ccccc1N1CCN(C[C@@H]2CN3C(=O)N(C)c4ccccc4C3=N2)CC1`, the “activity change, positive = activation” value was -69.3%.
Take `CCCCCCCCC(=O)NCc1cc(OC)c(O)cc1I`: the “activity change, positive = activation” value was -74.1%.
Regarding `N#CC(=C(/N)Sc1ccccc1N)/C(C#N)=C(/N)Sc1ccccc1N`, the Potency result is “inactive”.
For `O=c1c(O)cc(C2Oc3cc(O)cc(O)c3CC2O)cc2c(C3Oc4cc(O)cc(O)c4CC3O)cc(O)c(O)c12` (stereo not given), the “activity change, positive = activation” value was -92.1%.
Same read-out and setting: as for `CSc1cc2c(cc1C(F)(F)F)N(C(=O)Nc1cccnc1)CC2`, the figure is -38.8%.
`CNCC[C@H](Oc1ccccc1OC)c1ccccc1`: the Potency result is “inactive”.
As for `O=C(Nc1ccccc1)N[C@H]1C[C@H](C(=O)O)Nc2cc(Cl)cc(Cl)c21`, the “activity change, positive = activation” value is -34.8%.
On the same count and under the same terms, as for `CCCCCCC1=Cc2cc(OC)c(OC)cc2C(C(C(C)=O)C(=O)OCC)O1` (stereo not given), the figure is -42.2% [at 11.4 µM]; as for `COc1ccccc1NC(=O)Nc1nc(-c2cccnc2)nc2ccccc12`, -42.8%; as for `Oc1cc2c(cc1O)[C@H](c1ccccc1)CNCC2`, -59.6%.
On to `O=C(c1c(O)c2ccc(Cl)cc2[nH]c1=O)C1CC1`, for which the “activity change, positive = activation” value was -33.5%.
For `CN1CCN(CCC=C2c3ccccc3Sc3ccc(S(=O)(=O)N(C)C)cc32)CC1`, the Potency entry was “inactive”.
Regarding `Cc1ccc(S(=O)(=O)NCc2ccccc2)cc1`, the “activity change, positive = activation” value was -55.3%.
The same measure, in the same setting: in the case of `CCCCCCC#Cc1cc(OC)c(OC)cc1C(N1CC(C)c2ccccc21)N1CC(C)c2ccccc21` (stereo not given) it was -88.3% [at 11.4 µM]; in that of `CS(=O)(=O)c1ccc(-c2cc(Br)sc2-c2ccc(F)cc2)cc1`, -43.1%.
For `CNCCCCCCCCSc1nc(C(C)C)ccc1C(=O)c1cccs1`, the “activity change, positive = activation” value was -73.4%.
With `C[C@@H]1CC[C@H]2C(=O)NC[C@@H](O)CN2[C@@H]1c1ccc(Br)cc1`, the activity change, positive = activation was -42.5% [at 11.4 µM].
On to `O=S(=O)(NCCCCCCc1ccccc1)c1cccc2c(Cl)cccc12`, for which the “activity change, positive = activation” value was -65%.
Same read-out and setting: in the case of `S=C(Nc1ccccc1)Nc1nccs1` it was -48.9%; in that of `CC1(C)CC(=O)C([C@H]2C3=C(CC(C)(C)CC3=O)Oc3ccccc32)C(=O)C1`, -56.1%.
Same read-out and setting: as for `Cn1cc(C2=C(c3cn(CCCSC(=N)N)c4ccccc34)C(=O)NC2=O)c2ccccc21`, the figure is -34.6%; as for `CCCC[C@@H]1CN2[C@H](c3ccc(Br)cc3)[C@H](C)CC[C@H]2C(=O)O1`, -42.5% [at 11.4 µM].
Still for that read-out and setting: in the case of `C[C@H](NC[C@H](O)CP(=O)(O)CC1CCCCC1)c1ccc(Cl)c(Cl)c1` it was -39.2%.
Take `CC(=O)NCCc1c(Cc2ccccc2)[nH]c2ccccc12`: the “activity change, positive = activation” value is -88.9%.
Same read-out and setting: as for `C[C@@H](/C=C\c1cccc(Oc2ccc(F)cc2)c1)N(O)C(N)=O`, the figure is -104%.
For `COc1ccc2[nH]c(-c3ccccc3)c(CCNC(C)=O)c2c1`, the “activity change, positive = activation” value was -86.7%.
Same read-out and setting: as for `N#C/C(=C\c1ccc(O)c(O)c1)C(=O)Nc1ccccc1`, the figure is -81.7%.
Still for that read-out and setting: in the case of `COc1ccc2[nH]cc(CC(N)C(=O)O)c2c1` (stereo not given) it was -58.3%; in that of `O=[N+]([O-])c1ccc2cn[nH]c2c1`, -51.2%.
Consider `COc1cccc(OC)c1OCCNC[C@@H]1COc2ccccc2O1`, for which the Potency result is “inactive”.
For `NCCCCCCNS(=O)(=O)c1cccc2ccccc12`, the “activity change, positive = activation” value is -92.9%.
